# Shown are actives, neighbours in structure and some others; about 11% of the full set was active somewhere.
# 3T3 cytotox – cytotoxic compounds in NIH 3T3 cells. Potency, µM (doses to about 96.7 µM), actives largely listed as inhibitors. AID 1345082. NIH 3T3 viability, CellTiter-Glo ATP luminescence, 48-72 h. hit rate 4.3% among 94,000; note: nearly all actives have a fitted effect of over 55% in size
#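 Cells were seeded at 400 per well, treated with pin-transferred compound, and kept 48 or 72 hr at 37 °C before CellTiter-Glo addition and luminescence imaging of cellular ATP.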
# Luciferase inh – inhibitors of firefly (Photinus pyralis) luciferase; Potency, µM (titrated, usually from 115 µM), usual class: inhibitors; hit rate 2.5% among 76,000; AID 1347043; purified P. pyralis luciferase, luminescence, biochemical; P08659; note: nearly all actives have a fitted effect of over 65% in size
# Target sequence (P08659 whole entry, looked up): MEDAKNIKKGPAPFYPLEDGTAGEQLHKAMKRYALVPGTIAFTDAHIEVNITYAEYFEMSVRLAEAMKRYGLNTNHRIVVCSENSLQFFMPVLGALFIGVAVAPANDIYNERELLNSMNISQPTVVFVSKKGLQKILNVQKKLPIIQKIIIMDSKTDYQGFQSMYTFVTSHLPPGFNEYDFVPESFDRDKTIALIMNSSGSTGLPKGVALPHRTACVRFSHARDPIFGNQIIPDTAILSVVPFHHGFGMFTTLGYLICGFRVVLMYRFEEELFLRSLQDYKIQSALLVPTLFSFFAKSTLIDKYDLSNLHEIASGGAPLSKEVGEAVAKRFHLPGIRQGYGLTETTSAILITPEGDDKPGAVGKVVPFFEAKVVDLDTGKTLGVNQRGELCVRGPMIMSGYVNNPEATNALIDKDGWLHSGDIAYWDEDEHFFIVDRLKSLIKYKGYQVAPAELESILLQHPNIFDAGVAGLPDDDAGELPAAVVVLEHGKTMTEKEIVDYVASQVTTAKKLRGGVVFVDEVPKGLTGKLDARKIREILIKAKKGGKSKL
#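 Luminescence read by CCD imaging after purified firefly luciferase (10nM final) was added to substrate buffer holding 10uM D-luciferin and 10uM ATP, pH 7.5, pre-dosed with compound.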
# NPR1 antag – human Npr1 receptor antagonism. HEK293 hNpr1 GloSensor cGMP, ANP-stimulated luminescence. Potency, µM (doses to about 46.3 µM), hits mostly inhibitors. hit rate 1.6% among 76,000; calls by dose curve; note: nearly all actives have a fitted effect of over 60% in size
#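 HEK293 cells stably expressing human Npr1 and cGMP GloSensor pGS-40F, loaded 2 h with 2% GloSensor reagent, given compound 30 min at room temperature. Luminescence read before and 20 min after 0.1 nM hNppA.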
# HEK293 tox – kills HEK 293 cells. HEK 293 viability, ATP luminescence (CellTiter-Glo), 48-72 h. Potency, µM (series often up to 115 µM), hits mostly inhibitors. hit rate 6.6% among 94,000; note: nearly all actives have a fitted effect of over 60% in size
#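 HEK 293 cells at 250 cells/well were exposed to compounds by pintool transfer for 48 or 72 hr at 37 degree Celsius, 5% CO2. Viability was read as ATP-coupled luminescence with CellTiter-Glo after 10 min at room temperature.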
# Numbers stand for hits; n = inactive; u = inconclusive; x = not tested or not shown; ! = a repeat was not active. Unless noted, calls come from the whole dose curve; as a rule, active = well fitted curve in the direction sought with a large enough effect; inconclusive = small, poorly fitted or top-dose-only effect, or another doubt; inactive = no such curve, though single readings can be large; an effect the other way counts as inactive or inconclusive.
SMILES,3T3 cytotox,Luciferase inh,NPR1 antag,HEK293 tox
Cc1ccc(C(=O)N2CCC3(CC2)NC(=O)N(c2ccccc2)N3)cc1,u,n,n,u
CNC(=O)c1cc(C)nc2onc(C3CCN(C(=O)c4ccc(F)cc4)C3)c12 (configuration not stated),n,x,x,n
O=C1CC2(CCN(Cc3ccc(C(F)(F)F)cc3)CC2)Oc2ccccc2N1,u,n,n,45µM
Cc1nn(-c2ccccc2)c2c1C(C1CC1)N(C1CCCN(C(=O)C3CC3)C1)C2=O (configuration not stated),n,x,x,n
COCc1cc(C[C@@H]2C[C@H](NCc3cccnc3)C2(C)C)no1,n,n,n,n
CCOC(=O)[C@@H]1CN(C(=O)C2CCCC2)[C@H]2c3ccc(OC)cc3O[C@@H]12,n,x,x,u
COc1ccc(-c2cc(C[C@H]3CNCC[C@H]3CC(=O)N3CCN(c4ccccc4OC)CC3)no2)cc1,14.1µM,n,n,u
CCOc1cccn2c(=O)c(-c3cc(C)n(-c4ccc(Cl)cc4)n3)c(C)nc12,n,n,n,u
COCC(=O)N(C1CCOCC1)C1CCN(C(=O)Cc2ccc(OC)cc2)CC1,n,n,n,n
COC1CCCN(c2cc(-c3ccc(Cl)cc3)nc3c(C)noc23)C1 (configuration not stated),u,n,n,56µM
Cn1ncc2c(C(=O)NC3CC3)cc(-c3ccc([S+](C)(=O)[O-])cc3)nc21,n,x,x,n
O=C(Nc1ncc(-c2cccc(F)c2)c2c1OCC2)c1c[nH]c2ccccc12,40µM,u,n,50µM
O=C(NCc1ccccn1)C1CCc2nnc(-c3cccc(C(F)(F)F)c3)n21 (configuration not stated),n,x,x,n
O=C([C@H]1CCCN1C(=O)c1ccccc1F)N1CCCC(c2nc3ccncc3[nH]2)C1 (some centres not stated),n,x,x,n
CCOC(=O)C1CCCN(C(=O)c2nc3sccn3c2-c2cccc(OC)c2)C1 (configuration not stated),n,x,x,n
Cc1nn(-c2ccccc2)c2c1C(C(C)C)N(C1CN(C(=O)C3CC3)C1)C2=O (configuration not stated),n,x,x,n
Cc1ccccc1C(=O)NC1CCCN(Cc2ccc(-c3cncnc3)cc2)C1 (configuration not stated),n,x,x,u
O=C1NC(=NC2CCCCC2)C2(CCN(CC3CCCCC3)C2)N1c1cc(F)cc(F)c1 (configuration not stated),32µM,x,x,32µM
Cc1ccc(C2Cn3nnc(C(=O)N4CCC(C(=O)Nc5cc(F)cc(F)c5)CC4)c3CO2)cc1 (configuration not stated),n,28.2µM,n,n
CN1C[C@@H](NC(=O)Nc2ccccc2)C[C@H]1c1nc(-c2ccc(F)cc2)no1,u,n,u,56µM
CC(=O)NCCNC(=O)c1cccc(-c2ccc(C(F)(F)F)cc2)c1,n,x,x,n
Cc1ccc(OCCC2CCN(C(=O)Cc3c[nH]c4ccccc34)C2)cc1 (configuration not stated),u,n,u,35µM
COC(=O)[C@@H]1Cc2c([nH]c3ccccc23)[C@H]2C[C@@H](NC3CC3)C[C@@H](c3ccc(F)cc3)N21,28µM,n,u,8.9µM
Cc1cc(=O)n(CC(=O)Nc2cccc(F)c2)c(N2CCc3ccccc3C2)n1,u,n,n,u
Cc1ccc(-n2cccc2CC(=O)NCc2ccccc2)cc1,n,n,n,u
SMILES,3T3 cytotox,Luciferase inh,NPR1 antag,HEK293 tox
COc1ccc(CCNC(=O)c2ccc3c(c2)N(C)C2CCCN2C3=O)cc1OC (configuration not stated),n,n,n,n
CC1(C)[C@H]2CC[C@@H](CN[S+](=O)([O-])c3ccccc3)[C@@H]1C2,u,n,n,79µM
Cc1ccc(-c2nnc(C3CN(C(=O)C4CCCCCC4)CC34CCOCC4)o2)cc1 (configuration not stated),n,n,n,u
O=C(NC1CCCc2c1[nH]c1ccccc21)c1cccs1 (configuration not stated),u,n,n,u
CC1=C(C(=O)OC(C)C)C(c2ccc(C)cc2)N2C(CC(=O)N3CCCCC3)=CSC2=N1 (configuration not stated),u,n,n,u
CN(C)CCCOCC1(C)COc2ccc(C(=O)Nc3ccc(F)c(Cl)c3)cc2N1 (configuration not stated),39.8µM,n,n,63.1µM
O=C(NCc1ccc(F)cc1)c1cn2cc(-c3ccc(C(F)(F)F)cc3)sc2n1,u,x,x,50µM
NC(=O)c1cccc(-c2cc3c(cn2)CN(CCc2ccccc2)CCN3)c1,89.1µM,u,n,u
Cc1nnc(-c2cc(-c3cccc(O)c3)ccn2)n1CCc1ccccc1,100µM,n,n,u
CN(Cc1cccc(N2CCN(C(=O)OC(C)(C)C)CC2)c1F)[S+](C)(=O)[O-],u,x,x,79µM
Cc1noc(C)c1-c1cnc(Nc2ccccc2)c2c1CCO2,u,n,n,u
O=S(=O)(N[C@H]1CO[C@H]2[C@@H]1OC[C@@H]2n1cc(CC2CCCCC2)nn1)c1cccs1,u,n,n,79µM
COc1ccccc1Oc1ncccc1CNC(=O)Nc1cccc(C#N)c1,32µM,n,n,u
CCCCc1ncc(CN(C)CC2CCCN(CCc3ccc(F)cc3)C2)[nH]1 (configuration not stated),u,n,n,40µM
COc1cc(C(=O)N2CCCN(c3cc(-c4ccc(F)cc4)[nH]n3)CC2)cc(OC)c1OC,n,n,n,n
O=C(Cc1ccc(F)cc1)N1CCN(c2ccnc3ccnn23)CC1,n,x,x,u
O=C(N[C@H]1CCN2C(=O)c3cc(-c4ccsc4)ccc3NC(=O)[C@H]12)c1cccs1,u,n,n,u
Cc1cc(F)ccc1-c1[nH]nc2ncc(-c3cccnc3)nc12,n,n,n,u
Cc1nnc(-c2cc(-c3ccc(N4CCOCC4)cc3)ccn2)n1C1CCCCC1,u,u,n,79.4µM
O=[S+]1([O-])NC2(CCN(Cc3cccc4ccccc34)C2)CNc2ccccc21 (configuration not stated),u,n,u,40µM
O=C(Nc1cc(F)ccc1Cl)c1cc2n(n1)CC(c1ccc(Br)cc1)OC2 (configuration not stated),n,u,n,u
O=C(NCc1ccccc1Cl)C1CCN(C(=O)c2ccc(-c3cccs3)cc2)CC1,40µM,x,x,u
COCCCNC(=O)c1nc2sccn2c1-c1ccccc1,n,x,x,n
CC(=O)N1CCN(C[C@@H]2C=C(C)[C@H](Cc3nnc(-c4ccccc4F)o3)C[C@H]2C(C)C)CC1,u,n,n,u
COCCNC(=O)c1nc(-c2ccc(Cl)cc2)c2ccccn12,79µM,n,n,u
COc1ccc(-c2noc(-c3cccn3CC(=O)N(C)c3ccccc3)n2)cc1F,n,n,n,n
Cc1ccc(CN2CC(Oc3ccccc3C(=O)NC3CC3)C2)cc1,u,n,n,u
COc1cc(CNC(=O)c2nc(C(O)c3ccccn3)oc2C)cc(OC)c1 (configuration not stated),79µM,n,n,u
COc1cccc(CC(=O)N2Cc3ccccc3OC3(CCN(C)CC3)C2)c1,n,n,n,u
COc1ccc(NC(=O)N2CCC3(CC2)CC(N(C(C)=O)C2CC2)CCO3)cc1 (configuration not stated),n,n,n,n

# High-throughput results (PubChem BioAssay)
